According to paper PMC10338684:

Each substance was assayed against Helicase protein MOM1 (UniProt Q9M658) (assay: mass-spectrometry hit list; affinity purification or IP with mass spectrometry).
UniProt Q9M658, sequence (Q9M658 whole entry): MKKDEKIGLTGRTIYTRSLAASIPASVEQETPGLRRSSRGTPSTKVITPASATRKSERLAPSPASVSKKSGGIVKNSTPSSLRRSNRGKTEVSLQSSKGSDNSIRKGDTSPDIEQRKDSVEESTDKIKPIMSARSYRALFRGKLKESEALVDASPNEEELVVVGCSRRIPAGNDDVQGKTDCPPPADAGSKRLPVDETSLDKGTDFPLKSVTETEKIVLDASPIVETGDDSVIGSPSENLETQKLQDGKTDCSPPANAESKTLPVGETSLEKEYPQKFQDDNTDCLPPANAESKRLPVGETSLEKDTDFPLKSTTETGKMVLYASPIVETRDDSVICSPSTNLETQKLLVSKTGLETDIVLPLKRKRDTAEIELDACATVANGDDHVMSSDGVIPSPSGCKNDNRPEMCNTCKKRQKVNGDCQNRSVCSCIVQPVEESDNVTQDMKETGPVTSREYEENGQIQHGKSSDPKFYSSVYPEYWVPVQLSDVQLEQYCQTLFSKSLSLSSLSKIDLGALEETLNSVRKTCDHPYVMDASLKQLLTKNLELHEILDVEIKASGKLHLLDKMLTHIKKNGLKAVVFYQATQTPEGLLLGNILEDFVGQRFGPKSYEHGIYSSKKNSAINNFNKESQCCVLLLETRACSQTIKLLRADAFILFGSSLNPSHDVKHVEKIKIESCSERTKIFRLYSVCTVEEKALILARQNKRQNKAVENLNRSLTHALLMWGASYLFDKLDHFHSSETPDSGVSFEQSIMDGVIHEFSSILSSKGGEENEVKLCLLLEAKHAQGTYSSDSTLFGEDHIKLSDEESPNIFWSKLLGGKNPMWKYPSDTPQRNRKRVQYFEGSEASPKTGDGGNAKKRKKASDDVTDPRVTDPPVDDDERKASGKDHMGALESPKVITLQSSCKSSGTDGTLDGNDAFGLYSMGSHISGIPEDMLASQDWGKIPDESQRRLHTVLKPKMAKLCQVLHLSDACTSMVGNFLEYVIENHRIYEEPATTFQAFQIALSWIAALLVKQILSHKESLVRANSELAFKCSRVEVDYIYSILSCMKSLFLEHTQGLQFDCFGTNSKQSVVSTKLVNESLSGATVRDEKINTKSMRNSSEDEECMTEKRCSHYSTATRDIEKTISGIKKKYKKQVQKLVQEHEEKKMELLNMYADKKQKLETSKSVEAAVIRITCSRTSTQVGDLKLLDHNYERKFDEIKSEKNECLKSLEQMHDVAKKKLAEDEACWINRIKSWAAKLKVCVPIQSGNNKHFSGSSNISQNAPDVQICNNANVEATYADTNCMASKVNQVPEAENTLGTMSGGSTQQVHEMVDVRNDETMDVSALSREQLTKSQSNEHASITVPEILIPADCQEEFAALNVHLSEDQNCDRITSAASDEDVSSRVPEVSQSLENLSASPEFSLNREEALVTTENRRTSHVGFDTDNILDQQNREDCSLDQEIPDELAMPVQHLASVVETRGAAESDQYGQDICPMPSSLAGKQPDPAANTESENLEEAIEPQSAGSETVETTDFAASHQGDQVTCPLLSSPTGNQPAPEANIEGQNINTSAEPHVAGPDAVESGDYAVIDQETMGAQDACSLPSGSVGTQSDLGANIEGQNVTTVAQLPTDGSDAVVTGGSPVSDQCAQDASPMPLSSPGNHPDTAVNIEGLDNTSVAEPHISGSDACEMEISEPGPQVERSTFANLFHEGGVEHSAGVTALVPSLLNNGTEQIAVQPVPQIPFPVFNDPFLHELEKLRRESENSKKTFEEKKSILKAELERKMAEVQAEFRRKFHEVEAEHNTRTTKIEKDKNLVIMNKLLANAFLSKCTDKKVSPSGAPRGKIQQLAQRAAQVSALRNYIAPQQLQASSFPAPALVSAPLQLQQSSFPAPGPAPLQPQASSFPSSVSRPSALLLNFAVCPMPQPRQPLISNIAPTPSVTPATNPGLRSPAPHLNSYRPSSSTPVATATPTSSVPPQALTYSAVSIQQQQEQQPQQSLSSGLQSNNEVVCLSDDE

Listed as a hit, yes:
Protein MICRORCHIDIA 1, Q84WV6
PHD finger-containing protein 1, B3H578
Chromatin structure-remodeling complex protein SYD, F4IHS2
Structural maintenance of chromosomes flexible hinge domain-containing protein GMI1, F4KFS5
ASI1-immunoprecipitated protein 3, Q8RXT5
E4 SUMO-protein ligase PIAL1, A0A0A7EPL0
DNA-directed RNA polymerases IV and V subunit 2, Q9LK40
Chromatin remodeling ATPase BRAHMA, Q6EVK6
Protein DEFECTIVE IN MERISTEM SILENCING 3, Q94A79
Protein MICRORCHIDIA 6, Q56Y74
DNA-directed RNA polymerase V subunit 1, Q5D869
E4 SUMO-protein ligase PIAL2, F4JYG0
Probable inactive lysine-specific demethylase JMJ19, Q8L7T6
Protein RNA-directed DNA methylation 3, F4JW79
Lysine-specific demethylase JMJ14, Q8GUI6
